This is part of a sample that, as a whole, favours compounds with a hit. Of some 83,000 tested, about 20% had one in any assay.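 Treatment: one concentration, 48 hours, 96-well format. Scoring: percent growth, with anything below 10 considered active.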 Unmarked numbers belong to inactive results. Active and inactive are the calls of the source.
What follows are molecules tested on HL-60(TB) leukemia (assay: NCI-60 one-dose screen, 48 h (100 = growth as untreated, 0 = no growth, -100 = all killed)). Details: 10 µM unless noted.

Point of comparison: `COc1ccc(NC(=O)c2ccc3c(c2)nc(-c2cc4ccccc4[nH]c2=O)n3-c2cc(C(C)(C)C)[nH]n2)cc1`, growth 96.8%. Against it:
- O=C(Cc1ccc(F)c(Cl)c1)Nc1cc(C2(C(F)(F)F)CC2)nn1Cc1ccccc1 — higher, 100%
- Oc1ccccc1N=Cc1ccccc1 — lower, 84.2%
- C=CCNC(=O)c1ccc(OC)cc1 — lower, 87.7%
- CC(COC(=O)c1ccccc1)N1CC2CCC(C1)O2 (stereo not drawn) — higher, 101%
- Cc1ccc(OCCn2c(C)nn(-c3ccc(Cl)cc3)c2=O)cc1 — higher, 114%
- CC(=O)OCC(=O)C1CCC=CC1OC(C)=O (stereo not drawn) — higher, 99.3%
- CC1(C)NCCC[C@]2(C)[C@H]3CC=C4[C@@H]5C[C@@](C)(CO)CC[C@]5(C)CC[C@@]4(C)[C@]3(C)CC[C@@H]12 — lower, 66.3%
- COC(=O)[C@@H](NC(=O)[C@@H](OC)[C@@H]1Cc2cc3cc(OC4CC(OC5CC(O)C(O)C(C)O5)C(O)C(C)O4)c(C)c(O)c3c(O)c2C(=O)[C@H]1OC1CC(OC2CC(OC3CC(C)(O)C(O)C(C)O3)C(O)C(C)O2)C(O)C(C)O1)C(C)C (stereo partly drawn) — lower, 52.4%
- Cc1ccc(-n2nc3c(c(C#N)c2=O)CC(c2ccccc2[N+](=O)[O-])C([N+](=O)[O-])=C3O)cc1 (stereo not drawn) — lower, 91.6%

With `COc1cc2c(cc1OC)C(=O)/C(=C/c1cc(C)c(O)c(C)c1)S2` the growth was -3.56% (active).
For `COc1cc(/C=C2\C(=O)N(c3c(Cl)cccc3Cl)c3ccccc32)cc(OC)c1O`, the growth was -6.44% (active).
With `Nc1ccc(C(=O)c2ccc(N)c(Br)c2)cc1Br` the growth was -16.5% (active).

Reference: PubChem BioAssay (NCI)
